# This is part of a sample that, as a whole, favours compounds with a hit. Of some 83,000 tested, about 20% had one in any assay.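 Cells were grown in 96-well plates and exposed to the test compound at a single concentration for 48 hours; results are reported as percent growth, with values below 10 considered active.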 Activity calls are given as the source filed them.
# System: PC-3 prostate
# Assay: NCI-60 one-dose screen, 48 h (100 = growth as untreated, 0 = no growth, -100 = all killed)
# Settings: 10 µM unless noted
row,SMILES,growth
1,CCOc1ccccc1CN1CCc2nc3cc(C(C)(C)C)[nH]n3c(=O)c2C1,109% (inactive)
2,COc1ccc2sc(N(Cc3cccnc3)C(=O)c3ccc(C#N)cc3)nc2c1,78.2% (inactive)
3,COc1cc(/C=C2\CN(S(=O)(=O)c3ccccc3)C/C(=C\c3cc(CN4CCCC4)c(O)c(OC)c3)C2=O)cc(CN2CCCC2)c1O,8.85% (active)
4,Cc1c(C(=O)OCCO)cc(-c2ccc(Cl)cc2)n1-c1ccc(Cl)cc1Cl,70.4% (inactive)
5,CC(=O)n1cc(-c2c[nH]c3ccccc23)c(-c2ccc(Cl)cc2)n1,81.5% (inactive)
6,COc1cc(C=C2C(=O)N(C)C(=O)N(C)C2=O)cc(CN2CCCCC2)c1O,105% (inactive)
7,O=C(CSc1nc2ccccc2c(=O)n1-c1ccccc1)Nc1ccc(C(=O)/C=C/c2ccc(Cl)cc2)cc1,103% (inactive)
8,CCCCN1CCN(c2ccc3nc(-c4ccc5nc(-c6ccc(OC)c(OC)c6)[nH]c5c4)[nH]c3c2)CC1,14.3% (inactive)
9,CC(C)(C)c1ccc(C2CC(=O)C3=C(C2)Nc2ccccc2N(C(=O)c2ccccc2Cl)C3c2ccc(F)cc2)cc1 (stereo not drawn),8.88% (active)
10,CCOC(=O)c1sc(-c2ccc(OS(=O)(=O)c3ccc(Br)s3)c(C=O)c2)nc1C,20.1% (inactive)
11,CC(=O)Nc1nc2c(s1)CCc1c-2cn(S(=O)(=O)c2ccccc2)c1-c1ccccc1,40.9% (inactive)
12,Clc1ccc(Oc2ccc(Nc3ncnc4onc(-c5ccccc5)c34)cc2)c(Cl)c1,94.2% (inactive)
13,CCN1C(=O)N(CC)C2Nn3c(s/c(=C\c4ccccc4F)c3=O)=NC21 (stereo not drawn),39.6% (inactive)
14,CCCCC1COc2cccc3c2N1C=C/C3=C\C(=O)N(C)c1ccccc1 (stereo not drawn),51.2% (inactive)
15,COC(=O)/C(=C\c1c(-c2ccccc2)[nH]c2ccccc12)S(C)(=O)=O,25.6% (inactive)
16,COC(=O)c1c2c(c(C)[n+]([O-])c1C)C(=O)C=C(NCc1ccccc1)C2=O,4.06% (active)
17,c1ccc(CNc2nc(Nc3ccccc3)nc3ccccc23)cc1,19.5% (inactive)
18,COc1ccc(/C=C/C(=O)c2c(C)nc3ccccc3c2/C=C/c2ccccc2)cc1O,58.4% (inactive)
19,COc1ccc(OC)c(NC(=O)/C(C#N)=C/c2ccco2)c1,89.7% (inactive)
20,COC(=O)/C(CCC=C(C)C)=C1\[C@@H](OC(C)=O)C[C@@]2(C)[C@H]1C[C@@H](O)[C@H]1[C@@]3(C)CC[C@H](NCCCNCCCCNCCCN)[C@@H](C)[C@@H]3CC[C@@]12C,77.3% (inactive)

row,SMILES,growth
1,O=C1c2cc(Br)ccc2Oc2cc([N+](=O)[O-])ccc2N1c1ccc(I)cc1F,103% (inactive)
2,O=C(Nc1ccc(Br)cc1F)c1cc(I)ccc1O,7.07% (active)
3,COc1ccc(-c2cn3c(C(=O)Nc4ccccc4Cl)c(-c4ccccc4)c4c3n2CCCC4)cc1,72.8% (inactive)
4,CSc1nc2c(c(=O)[nH]1)N=C1c3ccccc3C(=O)C1C(c1ccccc1)N2 (stereo not drawn),54.5% (inactive)
5,O=c1[nH]nnc2c1ncn2C1OC(CO)C(O)C1O (stereo not drawn),50.6% (inactive)
6,O=Cc1c(OCc2cnnn2CC(=O)Nc2ccc(Cl)cc2)ccc2ccccc12,105% (inactive)
7,O=C(c1nc2ccccc2[nH]1)C1[C@@H](c2cccc(O)c2)C2CC3CCCCC3N2[C@@]12C(=O)Nc1cc(Cl)ccc12 (stereo partly drawn),24% (inactive)
8,Nc1nc(N)c2c(n1)NC1(C=C(O)c3ccccc31)C1=C(N2)c2ccccc2C1=O (stereo not drawn),107% (inactive)
9,COc1ccc(/C(C#N)=C/c2nc3c(N4CCOCC4)nc(Cl)nc3n2C)cc1OC,9.66% (active)
10,COc1cccc2c1C=C1CCCCC3=Cc4c(OC)cccc4OC13O2,33.7% (inactive)
11,COc1ccc(/C=C/C(=O)c2ccc(Nc3nc(NCCO)nc(Nc4ccc(Cl)cc4)n3)cc2)cc1,50.6% (inactive)
12,O=NN(C(=O)NC1CCC(C(=O)O)CC1)C1CCC(C(=O)O)CC1 (stereo not drawn),98.6% (inactive)
13,CN1CCN(Cc2ccc(NC(=O)c3cncc(C#Cc4nc(N)nc5[nH]ncc45)c3)cc2C(F)(F)F)CC1,108% (inactive)
14,Nc1nc(-c2cnccn2)nn1-c1nc2ccccc2s1,99.4% (inactive)
15,CCOC(=O)c1cc2c(n1Cc1cc(OC)cc(OC)c1)-c1oncc1CCC2,33.2% (inactive)
16,CCOC(=O)c1c(Cl)c2c(n1Cc1ccccc1)-c1oncc1CCC2,65.6% (inactive)
17,COc1nc2c(c(=O)n1C)N=C1c3ccccc3C(=O)C1C(c1ccccc1)N2 (stereo not drawn),115% (inactive)
18,CC1=C(CC(=O)c2cccc([N+](=O)[O-])c2)C(=O)c2ccccc2C1=O,42.8% (inactive)
19,O=C(Nc1ccc(-c2nc3cc4ccccc4cc3[nH]2)cc1)c1cccc(Br)c1,51.1% (inactive)

# System: SK-MEL-5 melanoma
# Assay: as above
# Settings: 10 µM unless noted
row,SMILES,growth
1,CCOc1ccccc1CN1CCc2nc3cc(C(C)(C)C)[nH]n3c(=O)c2C1,101% (inactive)
2,COc1ccc2sc(N(Cc3cccnc3)C(=O)c3ccc(C#N)cc3)nc2c1,80.9% (inactive)
3,COc1cc(/C=C2\CN(S(=O)(=O)c3ccccc3)C/C(=C\c3cc(CN4CCCC4)c(O)c(OC)c3)C2=O)cc(CN2CCCC2)c1O,20.7% (inactive)
4,Cc1c(C(=O)OCCO)cc(-c2ccc(Cl)cc2)n1-c1ccc(Cl)cc1Cl,67.1% (inactive)
5,CC(=O)n1cc(-c2c[nH]c3ccccc23)c(-c2ccc(Cl)cc2)n1,78.8% (inactive)
6,COc1cc(C=C2C(=O)N(C)C(=O)N(C)C2=O)cc(CN2CCCCC2)c1O,100% (inactive)
7,O=C(CSc1nc2ccccc2c(=O)n1-c1ccccc1)Nc1ccc(C(=O)/C=C/c2ccc(Cl)cc2)cc1,103% (inactive)
8,CCCCN1CCN(c2ccc3nc(-c4ccc5nc(-c6ccc(OC)c(OC)c6)[nH]c5c4)[nH]c3c2)CC1,-34.4% (active)
9,CC(C)(C)c1ccc(C2CC(=O)C3=C(C2)Nc2ccccc2N(C(=O)c2ccccc2Cl)C3c2ccc(F)cc2)cc1 (stereo not drawn),-97.5% (active)
10,CCOC(=O)c1sc(-c2ccc(OS(=O)(=O)c3ccc(Br)s3)c(C=O)c2)nc1C,-92.6% (active)
11,CC(=O)Nc1nc2c(s1)CCc1c-2cn(S(=O)(=O)c2ccccc2)c1-c1ccccc1,43.9% (inactive)
12,Clc1ccc(Oc2ccc(Nc3ncnc4onc(-c5ccccc5)c34)cc2)c(Cl)c1,93.4% (inactive)
13,CCN1C(=O)N(CC)C2Nn3c(s/c(=C\c4ccccc4F)c3=O)=NC21 (stereo not drawn),33.9% (inactive)
14,CCCCC1COc2cccc3c2N1C=C/C3=C\C(=O)N(C)c1ccccc1 (stereo not drawn),13.4% (inactive)
15,COC(=O)/C(=C\c1c(-c2ccccc2)[nH]c2ccccc12)S(C)(=O)=O,14.3% (inactive)
16,COC(=O)c1c2c(c(C)[n+]([O-])c1C)C(=O)C=C(NCc1ccccc1)C2=O,-98.5% (active)
17,c1ccc(CNc2nc(Nc3ccccc3)nc3ccccc23)cc1,54.8% (inactive)
18,COc1ccc(/C=C/C(=O)c2c(C)nc3ccccc3c2/C=C/c2ccccc2)cc1O,59.3% (inactive)
19,COc1ccc(OC)c(NC(=O)/C(C#N)=C/c2ccco2)c1,102% (inactive)
20,COC(=O)/C(CCC=C(C)C)=C1\[C@@H](OC(C)=O)C[C@@]2(C)[C@H]1C[C@@H](O)[C@H]1[C@@]3(C)CC[C@H](NCCCNCCCCNCCCN)[C@@H](C)[C@@H]3CC[C@@]12C,12.6% (inactive)

row,SMILES,growth
1,O=C1c2cc(Br)ccc2Oc2cc([N+](=O)[O-])ccc2N1c1ccc(I)cc1F,99.2% (inactive)
2,O=C(Nc1ccc(Br)cc1F)c1cc(I)ccc1O,-68.4% (active)
3,COc1ccc(-c2cn3c(C(=O)Nc4ccccc4Cl)c(-c4ccccc4)c4c3n2CCCC4)cc1,84% (inactive)
4,CSc1nc2c(c(=O)[nH]1)N=C1c3ccccc3C(=O)C1C(c1ccccc1)N2 (stereo not drawn),16.1% (inactive)
5,O=c1[nH]nnc2c1ncn2C1OC(CO)C(O)C1O (stereo not drawn),91.8% (inactive)
6,O=Cc1c(OCc2cnnn2CC(=O)Nc2ccc(Cl)cc2)ccc2ccccc12,100% (inactive)
7,O=C(c1nc2ccccc2[nH]1)C1[C@@H](c2cccc(O)c2)C2CC3CCCCC3N2[C@@]12C(=O)Nc1cc(Cl)ccc12 (stereo partly drawn),37.2% (inactive)
8,Nc1nc(N)c2c(n1)NC1(C=C(O)c3ccccc31)C1=C(N2)c2ccccc2C1=O (stereo not drawn),108% (inactive)
9,COc1ccc(/C(C#N)=C/c2nc3c(N4CCOCC4)nc(Cl)nc3n2C)cc1OC,-50.5% (active)
10,COc1cccc2c1C=C1CCCCC3=Cc4c(OC)cccc4OC13O2,50.3% (inactive)
11,COc1ccc(/C=C/C(=O)c2ccc(Nc3nc(NCCO)nc(Nc4ccc(Cl)cc4)n3)cc2)cc1,66.9% (inactive)
12,O=NN(C(=O)NC1CCC(C(=O)O)CC1)C1CCC(C(=O)O)CC1 (stereo not drawn),104% (inactive)
13,CN1CCN(Cc2ccc(NC(=O)c3cncc(C#Cc4nc(N)nc5[nH]ncc45)c3)cc2C(F)(F)F)CC1,90.2% (inactive)
14,Nc1nc(-c2cnccn2)nn1-c1nc2ccccc2s1,92.2% (inactive)
15,CCOC(=O)c1cc2c(n1Cc1cc(OC)cc(OC)c1)-c1oncc1CCC2,1.12% (active)
16,CCOC(=O)c1c(Cl)c2c(n1Cc1ccccc1)-c1oncc1CCC2,53.1% (inactive)
17,COc1nc2c(c(=O)n1C)N=C1c3ccccc3C(=O)C1C(c1ccccc1)N2 (stereo not drawn),88.7% (inactive)
18,CC1=C(CC(=O)c2cccc([N+](=O)[O-])c2)C(=O)c2ccccc2C1=O,4.78% (active)
19,O=C(Nc1ccc(-c2nc3cc4ccccc4cc3[nH]2)cc1)c1cccc(Br)c1,37.1% (inactive)

# Source: PubChem BioAssay (NCI)
